Among all 5,500 compounds or so, about 2,000 (36%) were called active. About 18% were inconclusive and are not listed. Rule as the data show it: active = normalized growth mostly below about 0.91 (no sharp cut-off); inconclusive = no clear call, values can overlap the other calls; inactive = mostly above about 0.92. Some of the results follow.
Assay: chemical genetic growth profiling, strain panel (AID 1159580);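 also: tested at 20 µM; growth read once vehicle control cultures reached saturation at 30 °C; 1 = growth at the plate median or of vehicle wells; lower values mean less growth of the strain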
Settings: S. cerevisiae deletion strains, growth OD

Measured: normalized growth

CCCCC/C=C/CCC(=O)N[C@H]1[C@H](Oc2c3cc4cc2Oc2ccc(cc2Cl)[C@@H](O[C@@H]2O[C@H](CO)[C@@H](O)[C@H](O)[C@H]2NC(C)=O)[C@@H]2NC(=O)[C@H](NC(=O)[C@@H]4NC(=O)[C@H]4NC(=O)C(Cc5ccc(c(Cl)c5)O3)NC(=O)[C@H](N)c3ccc(O)c(c3)Oc3cc(O)cc4c3)c3ccc(O)c(c3)-c3c(OC4O[C@H](CO)[C@@H](O)[C@H](O)[C@@H]4O)cc(O)cc3[C@@H](C(=O)O)NC2=O)O[C@H](CO)[C@@H](O)[C@@H]1O (stereo not given in full)
inactive: locus YAL021C, strain ccr4, stronger effect = lower value 1 | locus YAL026C, strain drs2, stronger effect = lower value 1 | locus YAL030W, strain snc1, stronger effect = lower value 0.995 | locus YBL061C, strain skt5, stronger effect = lower value 0.987 | locus YBR009C, strain hhf1, stronger effect = lower value 0.996 | locus YBR023C, strain chs3, stronger effect = lower value 0.998 | locus YBR171W, strain sec66, stronger effect = lower value 1 | locus YBR231C, strain swc5, stronger effect = lower value 0.991 | locus YBR279W, strain paf1, stronger effect = lower value 0.997 | locus YCL011C, strain gbp2, stronger effect = lower value 1.01 | locus YCL016C, strain dcc1, stronger effect = lower value 0.995 | locus YCL061C, strain MRC1, stronger effect = lower value 0.999 | locus YCL069W, strain vba3, stronger effect = lower value 0.996 | locus YCR088W, strain abp1, stronger effect = lower value 1.01 | locus YDL005C, strain med2, stronger effect = lower value 0.995 | locus YDL040C, strain nat1, stronger effect = lower value 1 | locus YDR001C, strain nth1, stronger effect = lower value 1 | locus YDR069C, strain doa4, stronger effect = lower value 1 | locus YDR137W, strain rgp1, stronger effect = lower value 1.01 | locus YDR159W, strain sac3, stronger effect = lower value 0.977 | locus YDR195W, strain ref2 0.918 | locus YDR297W, strain sur2, stronger effect = lower value 0.998 | locus YDR334W, strain swr1, stronger effect = lower value 1.01 | locus YDR335W, strain msn5, stronger effect = lower value 0.998 | locus YDR392W, strain spt3, stronger effect = lower value 0.967 | locus YEL003W, strain gim4, stronger effect = lower value 0.989 | locus YEL037C, strain rad23, stronger effect = lower value 1.05 | locus YEL061C, strain CIN8 (second series), stronger effect = lower value 0.999 | locus YER015W, strain faa2, stronger effect = lower value 0.999 | locus YER016W, strain bim1, stronger effect = lower value 1.01 | locus YER111C, strain swi4, stronger effect = lower value 0.987 | locus YER155C, strain BEM2 (second series), stronger effect = lower value 1.01 | locus YFR010W, strain ubp6, stronger effect = lower value 1.03 | locus YGL167C, strain pmr1, stronger effect = lower value 0.993 | locus YGL173C, strain kem1, stronger effect = lower value 0.994 | locus YGL227W, strain vid30, stronger effect = lower value 1 | locus YGL240W, strain doc1, stronger effect = lower value 0.973 | locus YGL253W, strain hxk2, stronger effect = lower value 1 | locus YHR013C, strain ard1, stronger effect = lower value 0.981 | locus YHR027C, strain rpn1, stronger effect = lower value 1 | locus YHR030C, strain SLT2, stronger effect = lower value 0.964 | locus YHR079C, strain IRE1, stronger effect = lower value 0.956 | locus YHR142W, strain chs7, stronger effect = lower value 1.03 | locus YJL092W, strain hpr5, stronger effect = lower value 1 | locus YJL095W, strain BCK1 (second series), stronger effect = lower value 1 | locus YJL095W, strain BCK1, stronger effect = lower value 0.956 | locus YJL115W, strain asf1, stronger effect = lower value 0.996 | locus YJL129C, strain trk1, stronger effect = lower value 1 | locus YJL154C, strain vps35, stronger effect = lower value 1.01 | locus YJL164C, strain tpk1, stronger effect = lower value 1.01 | locus YJL166W, strain qcr8, stronger effect = lower value 0.993 | locus YJL187C, strain SWE1, stronger effect = lower value 1 | locus YJR066W, strain TOR1, stronger effect = lower value 0.935 | locus YKL160W, strain elf1, stronger effect = lower value 0.995 | locus YKR026C, strain gcn3, stronger effect = lower value 0.99 | locus YKR091W, strain srl3, stronger effect = lower value 0.996 | locus YLL001W, strain dnm1, stronger effect = lower value 1.02 | locus YLL026W, stronger effect = lower value 0.996 | locus YLL041C, strain sdh2, stronger effect = lower value 1 | locus YLR027C, strain aat2, stronger effect = lower value 1.01 | locus YLR113W, strain HOG1, stronger effect = lower value 0.942 | locus YLR221C, strain rsa3, stronger effect = lower value 1.01 | locus YLR258W, strain gsy2, stronger effect = lower value 1.01 | locus YLR262C, strain YPT6 (second series), stronger effect = lower value 1.01 | locus YLR320W, strain mms22, stronger effect = lower value 0.988 | locus YLR342W, strain FKS1, stronger effect = lower value 0.988 | locus YLR357W, strain rsc2, stronger effect = lower value 1 | locus YLR370C, strain arc18, stronger effect = lower value 1 | locus YLR384C, strain iki3, stronger effect = lower value 1 | locus YML120C, strain ndi1, stronger effect = lower value 1.01 | locus YMR058W, strain fet3, stronger effect = lower value 1 | locus YMR125W, strain sto1, stronger effect = lower value 1.01 | locus YMR129W, stronger effect = lower value 0.998 | locus YMR205C, strain PFK2, stronger effect = lower value 0.993 | locus YMR231W, strain pep5, stronger effect = lower value 0.991 | locus YNL071W, strain lat1, stronger effect = lower value 1 | locus YNL183C, strain NPR1, stronger effect = lower value 0.936 | locus YNL209W, strain ssb2, stronger effect = lower value 1 | locus YNL248C, strain rpa49, stronger effect = lower value 1.01 | locus YNL322C, strain KRE1 (second series), stronger effect = lower value 0.991 | locus YNR049C, strain mso1, stronger effect = lower value 1.01 | locus YOR001W, strain rrp6, stronger effect = lower value 1.01 | locus YOR070C, strain gyp1, stronger effect = lower value 1.02 | locus YOR080W, strain dia2, stronger effect = lower value 0.98 | locus YOR083W, strain WHI5, stronger effect = lower value 1 | locus YOR106W, strain vam3, stronger effect = lower value 1.02 | locus YOR231W, strain MKK1, stronger effect = lower value 0.961 | locus YOR265W, strain rbl2, stronger effect = lower value 1 | locus YOR270C, strain vph1, stronger effect = lower value 0.993 | locus YOR290C, strain snf2, stronger effect = lower value 1.01 | locus YPL051W, strain arl3, stronger effect = lower value 1.01 | locus YPL078C, strain atp4, stronger effect = lower value 0.999 | locus YPL106C, strain sse1, stronger effect = lower value 0.971 | locus YPL240C, strain hsp82, stronger effect = lower value 0.999 | locus YPL256C, strain CLN2, stronger effect = lower value 0.946

Source: PubChem BioAssay AID1159580 (chemical genetic matrix, 2015)
